Unmarked numbers belong to inactive results. No rule for the calls is given here.
Each molecule was assayed against Pantothenate synthetase (Mycobacterium tuberculosis (strain ATCC 25618 / H37Rv)) (UniProt P9WIL5) (assay: Recombinant Mtb pantothenate synthetase (PanC) inhibitors, coupled enzyme, confirmatory (AID 375;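 also: 0% = full reaction with vehicle and 100% = no enzyme background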)). Conditions: coupled enzyme assay; at 10 µM, active compounds read high.
Pantothenate synthetase (Mycobacterium tuberculosis (strain ATCC 25618 / H37Rv)), sequence (P9WIL5 whole entry, looked up): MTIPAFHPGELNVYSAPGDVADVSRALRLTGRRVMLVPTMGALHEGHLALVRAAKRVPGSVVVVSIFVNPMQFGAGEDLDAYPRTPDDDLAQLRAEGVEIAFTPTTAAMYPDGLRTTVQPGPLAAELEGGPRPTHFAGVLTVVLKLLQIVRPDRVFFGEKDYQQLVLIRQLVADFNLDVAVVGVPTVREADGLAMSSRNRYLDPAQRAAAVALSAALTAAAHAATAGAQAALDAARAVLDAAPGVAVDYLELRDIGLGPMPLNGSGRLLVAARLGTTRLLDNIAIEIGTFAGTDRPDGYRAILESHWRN

Row | Compound | inhibition
1 | Cc1ccc(OCC(=O)NCCN2CCCC2)cc1 | 0%
2 | C=CCN1C(=O)C2(c3ccccc31)C1CCCC=C1C(C#N)=C(N)C2(C#N)C#N (configuration not stated) | 0%
3 | COC(=O)NCC(c1cccnc1)N1CCOCC1 (configuration not stated) | 0%
4 | CCCCC(c1nnnn1CS(=O)(=O)c1ccc(C)cc1)N1CCN(c2ccccc2)CC1 (configuration not stated) | 0%
5 | CC(=O)Nc1ccc(NC2=CC(=O)CC(C)(C)C2)cc1 | 4%
6 | CN(C)S(=O)(=O)N1CCN(c2cccc(Cl)c2)CC1 | 0%
7 | O=C(CN(Cc1ccco1)C(=O)CNS(=O)(=O)c1ccc(F)cc1)NCCc1ccccc1 | 3%
8 | CC(C)(Oc1ccc(Cl)cc1)C(=O)NCc1ccncc1 | 3%
9 | COc1ccc(-c2noc(CN(C(=O)C(C)(C)C)C(C)C)n2)cc1 | 0%
10 | COc1cc(C2C3=C(CC(C)(C)CC3=O)Nc3c2c(=O)[nH]c(=O)n3Cc2ccccc2)ccc1O (configuration not stated) | 4%
11 | COc1cc2c(c(OC)c1)C(c1ccncc1)CC(=O)N2 (configuration not stated) | 0%
12 | Cc1ccc2c(c1)sc1ncc(NC(=O)c3ccccc3)c(=O)n12 | 2%
13 | CCSc1nnc(-c2ccc(OC)cc2)o1 | 0%
14 | COc1ccc(CN(Cc2cc3cc4c(cc3[nH]c2=O)OCO4)C(=O)NC2CCCCC2)cc1 | 3%
15 | CNCCCC1c2ccccc2C=Cc2ccccc21 | 0%
16 | Cc1nc(C)c(C(=O)Nc2ccc(Oc3ccccc3)cc2)o1 | 0%
17 | Cc1cc2oc(=O)cc(CN3CCN(Cc4ccc5c(c4)OCO5)CC3)c2cc1C | 0%

From PubChem BioAssay
